The results in this text go back to PubChem BioAssay AID588335 (The Scripps Research Institute Molecular Screening Center, 2011).

The whole screen tested about 360,000 compounds, of which about 4,500 (1.2%) were called active. What follows is part of a selection rich in actives, with near analogues and random picks from the rest. A number with no mark means an inactive call. No stated cut-off is given here; in the data, active means inhibition above about 30%; inactive means the rest.

This experiment can be described thus: inhibition of GDH and TPI enzymes – biochemical, absorbance, full deck, artefact control for M. tuberculosis FBA inhibitor project, primary screen (AID 588335).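 Further: 0% = DMSO wells and 100% = wells lacking the enzyme.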 Particulars: GDH-TPI coupled enzyme counterscreen, NADH absorbance; at 4.8 µM; hits give high values.
For the molecule `CC1CCC2(CC1)NC(=O)N(Cc1nnc(-c3cccs3)o1)C2=O` (stereo not given), the inhibition was -10.1%.

For `O=C(CSc1ccccn1)Nc1nc2c(ccc3ccccc32)s1`, the inhibition was 13.6%.

Turning to `COc1ccc2sc(-c3ccc(N(C)C)cc3)c(-c3ccc4cc[nH]c4c3)c2c1`, the inhibition is 33.5% (active).

Take `COc1ccc(C(N)c2csc(NC(=O)Nc3cccc(C(F)(F)F)c3)n2)cc1` (stereo not given): the inhibition is -1.33%.

For `C[C@H]1CN([C@@H](C)CO)C(=O)CCCn2cc(nn2)CO[C@@H]1CN(C)S(=O)(=O)c1ccc(-c2ccccc2)cc1`, the inhibition is 5.15%.

`CCOC(=O)c1sc(NC(=O)c2ccncc2)nc1C`: the inhibition was 39.2% (active).

As for `O=C(OCCN1C(=O)c2ccccc2C1=O)[C@@H]1CC(O)CN1S(=O)(=O)c1ccccc1[N+](=O)[O-]` (stereo not given in full), the inhibition is 3.16%.

`O=C1C2C3C=CC(C4CC34)C2C(=O)N1/N=C/c1ccc(-c2ccccc2[N+](=O)[O-])o1` (stereo not given): the inhibition is 50.6% (active).

Consider `O=C(CNC(=O)OCc1ccccc1)Oc1cc2oc(=O)cc(-c3ccccc3)c2cc1Cl`, for which the inhibition is 31.2% (active).

`CN(C)c1ccc(/C=N/NC(=O)C(O)c2ccc(Br)cc2)cc1` (stereo not given): the inhibition was 30.4%.

Turning to `CC1CCc2c(sc(NC(=O)c3ccc(Cn4cc(Br)cn4)o3)c2C(N)=O)C1` (stereo not given), the inhibition was 7.5%.

For the molecule `COC(=O)c1[nH]c2ccc(Br)cc2c1NC(=O)Oc1ccccc1`, the inhibition was 8.96%.

On to `CC12CCC(=O)N1C(C(=O)NCCN1C(=O)S/C(=C\c3ccccc3F)C1=O)CS2` (stereo not given), for which the inhibition is 21.5%.

In the case of `O=C(COc1ccc2c3c(c(=O)oc2c1)CCCC3)NCC(O)c1ccccc1` (stereo not given), the inhibition is 10.6%.

In the case of `O=C(NCCCN1CCCCC1)C1CCCN(c2ncnc3c2nc2n3CCCCC2)C1` (stereo not given), the inhibition is -16.5%.

Regarding `COc1cc2cc(C(=O)N/N=C/c3cccc(OC)c3OC)[nH]c2cc1OC`, the inhibition was 53.6% (active).

As to `CCc1nnc(NC(=O)[C@@H](NC(=O)c2cccc(C)c2)C(C)C)s1`, the inhibition was -6.25%.

With `O=C(COc1cc2oc(=O)c3c(c2cc1Cl)CCC3)NCCCN1CCOCC1`, the inhibition was 21.4%.

For the molecule `COc1ccc(C=C2CCC3C(CCCC34OCCO4)C2=O)cc1` (stereo not given), the inhibition was 25.5%.

Take `CCC1CCCCN1S(=O)(=O)Cc1ccccc1Cl` (stereo not given): the inhibition is 0.61%.

Take `O=C(NCc1cccnc1)c1cc(C2CCCCN2C(=O)CCc2ccccc2)on1` (stereo not given): the inhibition is 1.83%.

For the molecule `COc1ccc(N2C(=O)/C(=C\c3ccco3)N=C2SCC(N)=O)cc1Cl`, the inhibition was 8.83%.

As to `c1ccc(-c2nnc3n2NC(c2ccc4c(c2)OCO4)S3)cc1` (stereo not given), the inhibition was 17.1%.

As for `NCCCCCC(=O)N/N=C/c1ccc2nccnc2c1`, the inhibition was 26.5%.

Regarding `CCc1c(C)n([O-])c2c([n+]1=O)CCCCC2`, the inhibition is 6.72%.
